A word on the AC50: it is the concentration at which the activity in the assay is half-maximal.

The text below walks through data of PubChem BioAssay (EPA / NIEHS).

Calls of active or inactive are those of the source. The calls were made as follows: active = hit-call score of the fitted dose curve at least 0.9, where 1 is the maximum; inactive = score below 0.9.

The nature of the assay: CCTE_Shafer_MEA_acute_interburst_interval_mean: CCTE's Neural Acute Assay for Mean Interburst Interval, Shafer Lab (AID 2284016).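 Also: percent change of mean interburst interval versus each well's own pre-dose baseline.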 On the procedure:
CCTE_Shafer_MEA_acute assay is conducted using Axion Biosystems 48 well microelectrode array (MEA) plates and Maestro recording system. Each well of the MEA plate contains a grid of 16 microelectrodes embedded in the culture surface. Electrically active cells, such as neurons, can be cultured over the electrodes, and electrical activity in these cells can be recorded extracellularly. The spontaneous firing of neurons is captured from each electrode on a microsecond timescale providing both temporally and spatially precise data. […] The CCTE_Shafer_MEA_acute assay uses primary cultures of rat cortical neurons. As these cultures mature over time, neural networks develop functional activity and form cohesive networks in which electrical activity can be highly coordinated. Baseline 40-minute recordings are made on days post-plating 13 or 15, followed by a secondary 40-minute recording after chemical exposure.CCTE_Shafer_MEA_acute_interburst_interval_mean is a component of the CCTE_Shafer_MEA_acute assay. It measures the average time between the start of consecutive single-electrode bursts (temporally-clustered groups of action potential firing) during a recording in a microelectrode array (MEA) using Axion Biosystems Maestro 768 channel amplifier with the AxIS adaptive spike detector. The recordings before and after chemical treatment are used to calculate a percent change in the mean inter-burst interval in each well.Data from the assay component CCTE_Shafer_MEA_acute_interburst_interval_mean was analyzed into 1 assay endpoint. This assay endpoint, CCTE_Shafer_MEA_acute_interburst_interval_mean, was analyzed in the negative analysis fitting direction relative to DMSO as the negative control and baseline of activity. Using a type of functional reporter, gain or loss-of-signal activity can be used to understand electrical activity.
Spontaneous activity in the cortical cultures was recorded using an Axion Biosystems Maestro 768 channel amplifier and Axion Integrated Studios (AxIS) v1.8 (or later) software. The amplifier recorded from all channels simultaneously (gain = 1200 x; sampling rate = 12.5 kHz/channel): raw signals were filtered with a Butterworth band-pass filter (300-5000 Hz), which filters out slower local field potentials leaving only fast potentials, i.e., "spikes", arising from extracellular currents associated with action potentials (Pine 2006; Wheeler and Nam 2011). On-line spike detection of filtered signals was conducted with the AxIS adaptive spike detector, using a threshold of 8x the root mean squared (rms) noise on each channel. Any electrodes with rms noise levels greater than 5 uV were grounded (e.g., no data were recorded). Once grounded, an electrode was grounded for the duration of the experiment. All recordings were conducted at 37 C. Wells were deemed usable if on the day of the exposure >/= 10 electrodes were active (defined as >/= 5 spikes/min). On DIV 13 or 15, a minimum of three wells from one cortical culture preparation were treated with each compound (0.03-40 uM). Prior to recording baseline activity, each mwMEA plate was placed in the Maestro at 37 C and allowed to sit for 20 min while firing rates stabilized. Baseline activity (40 min) was recorded before the addition of each compound. An additional 40 min of spontaneous activity was recorded in the presence of each compound. Changes in network parameters relative to baseline were assessed following compound treatment.
As for `Oc1ccc(O)cc1`, the half-maximal activity concentration (AC50) was 20 µM (active).
For `CCCCC(CC)COP(=O)(OCC(CC)CCCC)OCC(CC)CCCC` (stereo not drawn), the result was inactive.
The same measure, in the same setting: the result for `CN(C)C(=O)NC1(c2ccccc2)CCN(CCC[C@]2(c3ccc(Cl)c(Cl)c3)CCCN(C(=O)c3ccccc3)C2)CC1` reads “inactive”.
With `O=C(N[C@@H](c1ccccc1)[C@@H]1CCCCN1)c1cccc(C(F)(F)F)c1Cl`, the AC50 is 7.65 µM (active).
For `Nc1nc(=S)c2[nH]cnc2[nH]1`, the result was inactive.
Same read-out and setting: to `CC1=C(C)S(=O)(=O)CCS1(=O)=O` belongs “inactive”.
Turning to `COc1ccc(OC(F)(F)F)cc1CN[C@H]1CCCN[C@H]1c1ccccc1`, the AC50 is 7.18 µM (active).
On to `Cc1c(C)c2c(c(C)c1O)CCC(C)(COc1ccc(CC3SC(=O)NC3=O)cc1)O2` (stereo not drawn), for which the result was inactive.
For `Cc1ccc(-c2cc(C(F)(F)F)nn2-c2ccc(S(N)(=O)=O)cc2)cc1`, the concentration at half-maximal activity (AC50) was 5 µM (active).
Take `CC(C)COC(=O)CCCCC(=O)OCC(C)C`: the result was inactive.
In the case of `NC(=Nc1ccccc1)Nc1ccccc1`, the AC50 was 1.27 µM (active).
For `Cc1cc(SC2=C(O)C[C@@](CCc3ccc(N)cc3)(C(C)C)OC2=O)c(C(C)(C)C)cc1CO`, the compound was classed as inactive.
Same read-out and setting: the result for `C/C=C/c1ccc(OC)cc1` reads “inactive”; that for `CCN(CC)CCOc1ccc(C(=C(Cl)c2ccccc2)c2ccccc2)cc1`, “inactive”; that for `CN(C)C(=O)NC1(c2ccccc2)CCN(CC[C@@]2(c3ccc(F)c(F)c3)CN(C(=O)c3ccccc3)CCO2)CC1`, “inactive”.
Consider `Cc1cc(Cc2ccc(N)c(C)c2)ccc1N`, for which the AC50 was 35.7 µM (active).
`CN(C)CCCN1c2ccccc2Sc2ccc(Cl)cc21`: the compound was classed as inactive.
Still for that read-out and setting: to `CC(N)=O` belongs “inactive”.
Take `Cc1ccc(C(C)(C)C)c(O)c1`: the compound was called inactive.
On the same count and under the same terms, to `CCCC(=O)O` belongs “inactive”; to `CCc1cc(C2=C(C(=O)O)N(c3ccccc3C(F)(F)F)S(=O)(=O)c3ccccc32)cc2c1OCO2`, “inactive”.
On to `CSc1ccc(Oc2ccc(S(N)(=O)=O)cc2CN(C)C)cc1C`, for which the outcome was inactive.
On the same count and under the same terms, to `CC(C)NCC(O)c1ccc(O)c(O)c1` (stereo not drawn) belongs “inactive”.
As for `COC(=O)[C@H]1[C@H]2C[C@@H]3c4[nH]c5cc(OC)ccc5c4CCN3C[C@H]2C[C@@H](OC(=O)c2cc(OC)c(OC)c(OC)c2)[C@@H]1OC`, the AC50 is 4.18 µM (active).
For `O=C1OC(c2ccc(O)cc2)(c2ccc(O)cc2)c2ccccc21`, the outcome was inactive.
Same read-out and setting: to `c1ccc2occc2c1` belongs “inactive”; to `OCC(CO)n1cnc(-c2ccc(F)cc2)c1-c1ccnc(Oc2ccccc2)n1`, “inactive”.
Same read-out and setting: to `O=C(O)CN(CC(=O)O)CC(=O)O` belongs “inactive”.
